# Results taken from PubChem BioAssay AID1458 (National Center for Advancing Translational Sciences (NCATS), 2008).
# Hit rate of the full screen: of about 210,000 compounds, about 5,900 (2.8%) were called active. Not shown: some 5% with an inconclusive outcome. Calls come from the whole dose curve; as a rule, active = well fitted activation curve with a large enough effect; inconclusive = small, poorly fitted or top-dose-only effect; inactive = no such curve, though single readings can be large or run the other way. What follows is part of a selection rich in actives, with near analogues and random picks from the rest. Where a call stands in place of a potency, no number is given.
# Assay: qHTS Assay for Enhancers of SMN2 Splice Variant Expression; note: nearly all actives have a fitted effect of over 55% in size
# Conditions: HEK293 SMN2-luciferase splicing reporter, luminescence, 30-36 h; series mostly up to 46.1 µM
# In short: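 qHTS luciferase splicing reporter: luminescence rises when SMN2 exon 7 is included in transfected HEK293 cells. Compound exposure lasted 30-36 h at 37C, with 4.5 mM final sodium butyrate as control, followed by a ONE-Glo read.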
# Potency is the fitted concentration of half-maximal effect.
row,Compound,Potency
1,CCc1cccc(C)c1Nc1c(-c2ccc(N(C)C)cc2)nc2ncccn12,inactive
2,COc1ccc(C2NC(=O)N(C)C3=C2C(=O)N(c2ccc(C(=O)O)cc2)C3)cc1 (stereo not given),inactive
3,CCCCOc1ccc(C(=O)N2CC(=O)Nc3ccc(Br)cc3C2c2ccc(F)cc2)cc1 (stereo not given),inactive
4,S=C(NCc1ccco1)Nc1ccc2c(c1)OCCO2,15.8 µM (active)
5,O=c1oc(-c2ccco2)nc2sc3c(c12)CCCCC3,14.1 µM (active)
6,NC(=O)CSc1nc2c(oc3ccccc32)c(=O)n1Cc1ccccc1,inactive
7,COc1ccc(C2COC(=O)C2=N)c(NC(=O)c2ccccc2)c1 (stereo not given),inactive
8,COC(=O)c1ccc(OC)c(Cn2c(=O)n(Cc3ccccc3)c(=O)c3c2c2cc(OC)ccc2n3C)c1,inactive
9,Cc1cc(NC(=O)Nc2ccccc2[N+](=O)[O-])no1,inactive
10,COc1ccc(-n2c(C)nc3c(cnn3-c3ccc(F)cc3)c2=O)cc1,inactive
11,COc1ccc2nc(NC(=O)c3ccc(Br)s3)sc2c1,11.2 µM (active)
12,COc1ccc(NC(=O)c2ccc(C#CC(C)(C)O)cc2)cc1,inactive
13,C/C(=N\NC(=O)c1ccccc1C)c1ccc(N2CCOCC2)cc1,inactive
14,Cc1n[nH]c(=S)n1/N=C/c1ccc(Br)o1,inactive
15,CCc1ccccc1NS(=O)(=O)c1ccc2nc(-c3ccccc3)[nH]c2c1,inactive
16,O=C(OCc1nnc(-c2ccccc2)o1)c1ccc2c(c1)C(=O)N(CCc1ccccc1)C2=O,inactive
17,COCc1nnc(NC(=O)c2ccc3c(c2)OCO3)s1,14.1 µM (active)
18,COc1cccc(Cn2c(SCc3ccc(C(=O)N4CCC(C)CC4)cc3)nc3ccncc32)c1,inactive
19,Cc1ccc(-c2nn(CCC(=O)Nc3ccc(Cl)c(Cl)c3)c(=O)c3ccccc23)cc1,inactive
20,COc1cccc(OC)c1C(=O)Nc1ccc(N2CCCCC2)cc1,inactive
21,COc1ccc(CCNC(=O)CCc2c(C)nc3c(c(C)nn3-c3ccc(C)c(C)c3)c2C)c(OC)c1OC,inactive
22,O=C(Nc1cccc2ccccc12)c1onc2c1CCCC2,inactive

row,Compound,Potency
1,Cc1ccc(S(=O)(=O)n2nc(-c3ccc(Cl)cc3)nc2NCc2ccccc2)cc1,inactive
2,COc1cc(OC)cc(-c2nc3nc(C)c(CCC(=O)Nc4ccc(C)cc4)c(C)n3n2)c1,inactive
3,Cc1ccc(OCC(=O)Nc2ccc(S(=O)(=O)Nc3ccccn3)cc2)cc1,inactive
4,Cc1nn(CC(=O)O)c(=O)c2cc3cc(F)ccc3n12,inactive
5,CCOC(=O)CSc1nnc(-c2cccc(Br)c2)o1,inactive
6,O=C(NCCc1ccccc1)c1ccc(OCCOc2ccccc2)cc1,inactive
7,COc1cc(OC)c(C(=O)Nc2ccc(N(C)C)cc2)cc1OC,inactive
8,CC(=O)N1CCc2cc(S(=O)(=O)NC(Cc3ccccc3)C(=O)NCc3ccc(C)cc3)ccc21 (stereo not given),inactive
9,Cc1ccc(C(=O)CSc2nc(-c3ccccc3)nc3c2CCCC3)c(C)c1,inactive
10,Cc1ccc(-c2noc(CSc3nnc(-c4cccs4)n3C)n2)cc1,inactive
11,COc1ccc(Nc2nc(-c3ccccc3)cs2)cc1,10 µM (active)
12,COc1ccc(Oc2coc3cc(OC(=O)c4cncc(Br)c4)ccc3c2=O)cc1,inactive
13,Cc1ccc(CCNC(=O)Cn2c(-c3cccs3)cc3cc(F)ccc32)cc1,inactive
14,Cc1csc2nc(COc3ccc(NC(=O)COc4ccccc4)cc3)cc(=O)n12,inactive
15,COc1c(Cl)cc(C(=O)Nc2ccc(Cl)cn2)cc1Cl,inactive
16,COc1ccc(-n2c(SC)nc3sc4c(c3c2=O)CCN(C(C)=O)C4)cc1,inactive
17,CC(C)CC(=O)N/C(N)=N/c1nc2ccccc2s1,11.2 µM (active)
18,Cc1cccc(NC(=O)CN(c2ccc(C(C)C)cc2)S(=O)(=O)c2c(C)nn(C)c2C)c1C,inactive
19,COc1ccc(N=Cc2c(O)[nH]c3ccccc23)cc1OC,14.1 µM (active)
20,Cc1ccc2nc(-c3cccc(Br)c3)cc(C(=O)Nn3cnnc3)c2c1,12.6 µM (active)
21,Cc1cc(-c2n[nH]c(=S)n2/N=C/C(Br)=C/c2ccccc2)n[nH]1,inactive
22,COc1ccccc1CNC(=O)c1cc(=O)c2ccccc2o1,inactive

row,Compound,Potency
1,O=C1CCN(C(=S)NCCc2ccccc2)CC1,inactive
2,CSc1ccccc1-c1nnc(-c2ccc(Cl)cc2)o1,14.1 µM (active)
3,COc1ccccc1C(=O)Nc1c(C(=O)Nc2ccc(C)cc2)oc2ccccc12,inactive
4,COc1ccccc1C(=O)NCCn1cc(SCc2ccccc2Cl)c2ccccc21,inactive
5,COc1ccc(/C=C/C(=O)N2CCCC2)cc1OC,inactive
6,CCn1c(SCc2ccccc2)nc2c(c1=O)SCC2,inactive
7,Cc1cc(C)cc(NC(=O)Cn2c(=O)c3ccccc3n3nncc23)c1,inactive
8,Cc1ccccc1CNC(=O)Cn1c(C)c2cnn(-c3ccccc3)c(=O)c2c1C,inactive
9,Cc1ccc(-c2csc(NC(=O)Cc3cccs3)n2)cc1C,inactive
10,Brc1ccc(-c2noc(-c3ccccc3)n2)o1,11.2 µM (active)
11,Cc1ccc(C(=O)CSc2nc3ccccc3c(=O)n2N)o1,15.8 µM (active)
12,NC(=O)Cc1nc2scc(-c3ccc(Cl)cc3)c2c(=O)[nH]1,inactive
13,Cc1cc(C)c(C#N)c(SCC(=O)Nc2ccccc2)n1,12.6 µM (active)
14,O=C(Nc1cccc(S(=O)(=O)Nc2ccc(Cl)cc2)c1)c1ccc2c(c1)OCCO2,inactive
15,O=C(CSCc1ccccc1)N1CCc2ccccc21,12.6 µM (active)
16,CNC(=S)N1N=C(c2ccccc2)CC1c1ccc(Br)cc1 (stereo not given),inactive
17,Cc1ccc(C(C(=O)NCc2ccco2)N(CC2CCCO2)C(=O)Cn2nnc3ccccc32)cc1 (stereo not given),inactive
18,O=C(Nc1ccc(Cl)cn1)c1cnn2cccnc12,11.2 µM (active)
19,CCOc1ccc2nc(SC(CC)C(=O)Nc3cc(C)on3)sc2c1 (stereo not given),inactive
20,c1ccc(CSc2nnc(-c3ccco3)n2Cc2ccccc2)cc1,22.4 µM (active)
21,O=C(NCCCO)c1nn(-c2ccc(Cl)cc2)nc1CO,inactive
22,Cc1ccccc1OCC(=O)Nc1c(C(=O)Nc2ccccc2F)oc2ccccc12,inactive

row,Compound,Potency
1,Cc1ccc(Cn2c(CCCNC(=O)C3CCCCC3)nc3ccccc32)cc1,inactive
2,CCc1ccccc1NC(=O)c1ccc2c(c1)CCN2S(C)(=O)=O,inactive
3,CCC(=O)N1CCc2cc(Br)cc(S(=O)(=O)CCC(=O)N3CCN(c4ccc(F)cc4)CC3)c21,inactive
4,COc1ccc2nc(NC(=O)[C@@H]3CCCN3C(=O)c3cccs3)sc2c1,inactive
5,O=C(O)C1CCN(C(=O)OCc2ccccc2)CC1,17.8 µM (active)
6,CCC(=O)Nc1sc(C(=O)Nc2ccccc2)c(C)c1C(=O)OC,3.55 µM (active)
7,Cn1c(=O)nc2n(-c3ccc(Br)cc3)c3cccc(Cl)c3cc-2c1=O,inactive
8,CC(C)Oc1ccc(CNC(=O)C2CCN(c3nc4ccccc4n(C)c3=O)CC2)cc1,inactive
9,COc1ccc(NC(=O)CSC2=Nc3ccccc3C3=NC(CC(=O)NCc4ccccc4OC)C(=O)N23)cc1Cl (stereo not given),inactive
10,CCOc1ccc(CCNC(=O)c2csc3c2CCCCC3)cc1,inactive
11,Cc1c(NS(=O)(=O)c2ccc(Cl)cc2)c(=O)n(-c2ccccc2)n1C,inactive
12,Cn1c(=O)c2c(nc(Oc3ccc(C#N)cc3)n2Cc2ccc(Cl)cc2Cl)n(C)c1=O,inactive
13,Cc1cc2oc(C(=O)N(Cc3ccc(Cl)cc3)Cc3ccco3)c(C)c2cc1Cl,inactive
14,COc1ccccc1-c1noc(CSc2nnc(-c3ccccc3)n2-c2ccc(C)c(C)c2)n1,inactive
15,COc1ccccc1Nc1nc(N)nc(N)c1S(=O)(=O)c1ccccc1,inactive
16,CC1=C(C(N)=O)C(c2ccc3c(c2)OCO3)n2nc(-c3cccc(C)c3)nc2N1 (stereo not given),inactive
17,Cc1oc(C)c2c(=O)cc(-c3ccc4c(c3)OCO4)cc(OC(=O)c3ccc(Cl)cc3)c12,inactive
18,CCc1ccc(NC2Nc3cc(C)nn3S2)cc1 (stereo not given),11.2 µM (active)
19,Cc1cc(-c2ccccc2)n2nc(C)c(-c3ccccc3)c2n1,inactive
20,O=C(c1cc(-c2cccs2)on1)N1CCCCC1,14.1 µM (active)
21,CCN(CC)C(=O)CSc1ncnc2c1cnn2-c1ccccc1,inactive
22,Cc1nc(NC(=O)C23CCC(C)(C(=O)O2)C3(C)C)sc1C (stereo not given),inactive

row,Compound,Potency
1,CC(=O)C1C(c2ccc(Cl)cc2)NC(=O)NC1(O)C(F)(F)F (stereo not given),inactive
2,Cc1ccc(S(=O)(=O)N2CCc3cc(C(=O)Nc4ccc(Cl)cc4C)ccc32)cc1,inactive
3,COc1ccc(S(=O)(=O)Nc2cc3c(C(=O)OC(C)C)c(C)oc3c3ccccc23)cc1,inactive
4,Oc1ccccc1N1CCN(C(=S)NCc2ccccc2)CC1,inactive
5,CCOc1ccc(/C=N/Nc2nncc(-c3ccccc3)n2)cc1OC,inactive
6,Cc1ccc(-n2c(C)cc(C(=O)CN3C(=O)C(=O)N(C4CCCC4)C3=O)c2C)cc1,inactive
7,COc1ccc(C(CC(=O)c2ccccc2)S(=O)(=O)c2ccccc2)cc1 (stereo not given),12.6 µM (active)
8,O=C(Nc1cc(-c2nc3ccccc3o2)ccc1Cl)c1cc([N+](=O)[O-])ccc1N1CCOCC1,inactive
9,COc1ccc(OCC(=O)NNC(=O)c2cccc(C)c2)cc1,inactive
10,Cc1cc(Nc2ccccc2)n(C(=O)c2ccc(N)cc2)n1,11.2 µM (active)
11,O=C(Nc1ccc(Br)cn1)c1ccc([N+](=O)[O-])o1,inactive
12,Clc1ccc(Nc2nc(-c3cccs3)cs2)nc1,14.1 µM (active)
13,O=C(c1cccs1)N1CCC(c2nc3ccccc3s2)CC1,inactive
14,CN(c1nc2ccccc2n2c(-c3ccco3)nnc12)S(=O)(=O)c1ccccc1,inactive
15,CCOc1ccc(CCNC(=O)c2cc3c(=O)n(C)c4ccccc4c3n2C)cc1,inactive
16,CCCc1nnc(NC(=O)c2cc(OC)cc(OC)c2)s1,inactive
17,c1ccc(C2=Nc3cccc4cccc(c34)N2)cc1,inactive
18,Cc1ccc2cccc(NC(=O)c3cccc4ccccc34)c2n1,inactive
19,Cc1ccc(NC(=S)NCc2ccccc2Cl)c(C)c1,inactive
20,COc1ccc(CCN2C(=O)c3oc4cc(C)cc(C)c4c(=O)c3C2c2ccccc2F)cc1OC (stereo not given),inactive
21,Cc1n[nH]c(C)c1S(=O)(=O)N1CCCC(C(=O)Nc2ccc(Br)cc2)C1 (stereo not given),inactive
22,COc1ccccc1C(=O)Nc1c(C(=O)N(C)Cc2ccccc2)sc2nc(C)c(Cl)c(C)c12,inactive
